Reference: PubChem BioAssay (NCI)
The panel holds about 79,000 compounds, 15% with a hit somewhere; the sample as a whole holds those more often. Values without a mark were called inactive. Active and inactive are the calls of the source. Cut-off read from the data, not from the text of the source: active = growth inhibition above about 70%; inactive = the rest.

Key:
[1] = NCI Yeast Anticancer Drug Screen. Data for the rad50 strain (AID 155);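 note: 0% = growth of vehicle-only cultures of the same strain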; conditions: S. cerevisiae rad50 strain growth inhibition; at 50.0 µM; stronger effect = higher value
Procedure, shortened: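 Yeast carrying a defined DNA repair defect were exposed to test compounds, and growth was compared with vehicle-treated controls to give percent inhibition.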

[2] = NCI Yeast Anticancer Drug Screen. Data for the mec2-1 strain (AID 157); conditions: S. cerevisiae mec2-1 strain, at 50.0 µM, stronger effect = higher value
Procedure, shortened: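 mec2-1 yeast strain, carrying an alteration in DNA damage repair or cell cycle control, was exposed to compounds; growth inhibition was measured relative to vehicle-treated controls.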

[3] = NCI Yeast Anticancer Drug Screen. Data for the sgs1 mgt1 strain (AID 161);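 note: 0% = growth of cultures given vehicle only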; conditions: S. cerevisiae sgs1 mgt1 strain, at 50.0 µM, stronger effect = higher value
Procedure, shortened: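 This yeast growth screen uses a strain with defined DNA-repair lesions; compound-treated growth is compared with vehicle-treated growth.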

[4] = NCI Yeast Anticancer Drug Screen. Data for the cln2 rad14 strain (AID 165);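 note: 0% = growth equal to vehicle treated cultures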; conditions: S. cerevisiae cln2 rad14 strain, at 50.0 µM, stronger effect = higher value
Procedure, shortened: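 Yeast carrying cln2 and rad14 alterations (cell cycle control and DNA damage repair) were exposed to compounds. Growth inhibition was measured against vehicle-treated controls.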

[5] = NCI Yeast Anticancer Drug Screen. Data for the bub3 strain (AID 167); conditions: S. cerevisiae bub3 mutant strain, at 50.0 µM, stronger effect = higher value
Procedure, shortened: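 Compounds were applied to a genetically altered yeast strain carrying a cell-cycle control defect. Growth inhibition was scored against vehicle-treated controls.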

[6] = NCI Yeast Anticancer Drug Screen. Data for the mlh1 rad18 strain (AID 175); conditions: S. cerevisiae mlh1 rad18 strain growth inhibition; at 50.0 µM; stronger effect = higher value
Procedure, shortened: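 Growth inhibition of the yeast strain was measured after compound exposure and expressed relative to vehicle-treated controls. The strain carries defined defects in DNA damage repair.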

Row | Structure (SMILES) | growth inhibition [1] | growth inhibition [2] | growth inhibition [3] | growth inhibition [4] | growth inhibition [5] | growth inhibition [6]
1 | O=c1c(O)c(-c2ccc(O)cc2O)oc2cc(O)cc(O)c12 | -8.35% | -29.2% | -3.55% | 3.5% | -19.4% | -26.8%
2 | CCCC(=O)N(CC)CC | 11.2% | -8.6% | -0.8% | -15% | 0% | -20.9%
3 | Cc1cc(=O)n2c(cc3cccccc32)n1 | 14.6% | -1.3% | -13.4% | -23.4% | -23.4% | 4.65%
4 | CCOC(=O)C(=O)C1CC(c2ccccc2)=NNC1=O (configuration not stated) | 23% | 26.5% | 12.9% | 23.1% | 31.1% | 26.2%
5 | CN1CC(c2ccccc2)=Cc2c1ccc(N)c2N=N | -13.3% | -29.2% | -0.3% | 15.6% | 12.8% | 0.15%
6 | C/C=C(\C)C(=O)OC1C2C(C)=CC(=O)C(O)C2(C)C2C3(O)OCC24C1OC(=O)C(OC(C)=O)C4C(C)C3O (configuration not stated) | 91.9% (active) | 93.3% (active) | 92.8% (active) | 91.8% (active) | 91.7% (active) | 91.6% (active)
7 | O=C(O)c1cc(O)c(O)c(Cl)c1 | 10.3% | 6.15% | 4.1% | -9% | 6.6% | 5.05%
8 | O=C1C2C3CCC(C3)C2C(=O)C2C3CCC(C3)C12 (configuration not stated) | -1.6% | -12.7% | -9.95% | -8.45% | 8.75% | 6.65%
9 | O=C1C(=C(c2ccccc2)N2CCCCC2)C(=O)c2ccccc21 | 14.9% | -3.6% | 15.1% | -7.75% | 19.3% | 3.2%
10 | CC1(C)OC(=O)C(=Cc2cccc3ccc4ccccc4c23)C(=O)O1 | 31.9% | 18.3% | 8.9% | -17.1% | 40.7% | 40.6%
11 | Fc1ccc(-c2cc(-c3cc(-c4ccc(F)cc4)n[nH]3)[nH]n2)cc1 | 20.6% | 9.2% | 25.9% | 6.6% | 9.4% | 32.1%
12 | CC1=CC(=O)C(=CN2C(=O)/C(=C\c3cccnc3)NC2=S)C(=O)O1 | -21.2% | -12.2% | -18.9% | -20.1% | -3.7% | -21.9%
13 | O=c1[nH]nc(-c2ccc3c(c2)Cc2ccccc2-3)c2ccccc12 | 12.8% | -0.15% | -23.9% | -1.95% | 10.3% | 17.5%
14 | CCCCC(CC)(CC(=O)O)CC(=O)O | 10.4% | 9.85% | 12.3% | -14.8% | 7.85% | 7.1%
15 | Cc1cc(C)nc(NS(=O)(=O)c2ccc(Nc3c4ccccc4nc4c(C(=O)Nc5ccc(S(=O)(=O)N=C(N)N)cc5)cccc34)cc2)n1 | 24.1% | 35.8% | 30.9% | 35.2% | 19.6% | 44.1%
16 | O=c1oc(-c2ccccc2)nc2c1CCCS2 | -1.2% | -0.95% | -5.65% | 1.85% | -8.25% | -3.05%
17 | Cc1ccc(C2=NO[C@@H]3C(=O)N(c4ccc(Cc5ccc(N6C(=O)[C@H]7C(c8ccc(C)cc8)=NO[C@H]7C6=O)cc5)cc4)C(=O)[C@H]23)cc1 | -0.4% | 30.1% | 29.1% | 32.4% | 31.1% | 20.1%
18 | CC(=O)Nc1ccc(S(=O)(=O)c2ccc(NC(C)=O)s2)s1 | -6.05% | -1.3% | -4.1% | -15.4% | -15.3% | -18.9%
19 | CCOC(=O)C(CC)(C(=O)OCC)C(C)C | 15.6% | 30.4% | -17.9% | -28.1% | -9.95% | -6.8%
20 | O=C(CN1CCN(c2ccccc2)CC1)N1CCc2c([nH]c3ccccc23)C1c1cccnc1 (configuration not stated) | 2.45% | -19.8% | -19.6% | 28.6% | 4.35% | -21.6%
21 | FS(F)(F)(F)(F)c1cccc(NC(=S)SCc2ccc3c(c2)OCO3)c1 | 97.6% (active) | 99% (active) | 98.8% (active) | 99.3% (active) | 98.8% (active) | 98.3% (active)

Row | Structure (SMILES) | growth inhibition [1] | growth inhibition [2] | growth inhibition [3] | growth inhibition [4] | growth inhibition [5] | growth inhibition [6]
22 | CCOc1ccc(N=Cc2c3ccccc3nc3ccccc23)cc1 | -3.05% | 14.5% | -3.25% | 25.9% | 6.25% | -9%
23 | COC(=O)/C=C(\C(=O)OC)C(C(=O)c1ccccc1)=P(c1ccccc1)(c1ccccc1)c1ccccc1 | -9.95% | 8.7% | -4.2% | -26.5% | 3.55% | 1.15%
24 | CCC/C=N/NS(=O)(=O)c1ccc(C)cc1 | 32.1% | 15.7% | 30.8% | 11.8% | -29.9% | 12.6%
25 | O=[N+]([O-])c1nccn1CCCl | 20.1% | -3.75% | 2.35% | -26.1% | -9.85% | -1.7%
26 | C/C=C1\CN2CCc3c([nH]c4ccccc34)C2C=C1CCO (configuration not stated) | -19.1% | -34.4% | -26.4% | -13.2% | -41.1% | -43.7%
27 | CN(C)C(=O)NO | -32% | -26.1% | -11.8% | -19.8% | -3.3% | -28.4%
28 | CC(=O)OCN(C)N=Nc1ccc([N+](=O)[O-])cc1 | 28% | 10.5% | 25.8% | 6.15% | 10.6% | 22.6%
29 | CN(C=O)C1CCC2C3CC=C4CC(OC=O)CCC4(C)C3CCC21C (configuration not stated) | 1.35% | 11.3% | 3.85% | 5.95% | -2.9% | -2%
30 | CC1CC=[N+]([O-])C1(C)C (configuration not stated) | -6.6% | -18.1% | 14.2% | -12.2% | 16.7% | -11.1%
31 | CC1=Nc2ccc(C)cc2N=C(C)C1 | 11.4% | 4.1% | 7.2% | -29.4% | 22.4% | -1.6%
32 | N#CC1=C(c2ccccc2)NN(Cc2ccccc2)C(c2ccc(Cl)cc2)CC1=O (configuration not stated) | 31.9% | 7.25% | 8.25% | -44.1% | 2.6% | 30.6%
33 | O=C(Nc1cccc(Cl)c1)OCC#CCOC(=O)Nc1cccc(Cl)c1 | -4% | 11.6% | 1.95% | -10.8% | 0.85% | 11.2%
34 | Clc1cccc(Cl)c1C(Nc1ncccn1)Nc1ncccn1 | 12.2% | 14.8% | 12.1% | -16.4% | 9.6% | 20.4%
35 | Cc1ccc(S(=O)(=O)OC(c2ccc(C(OS(=O)(=O)c3ccc(C)cc3)(C(F)(F)F)C(F)(F)F)cc2)(C(F)(F)F)C(F)(F)F)cc1 | 4.45% | 6.65% | -17.8% | 10.8% | 4.4% | 4.7%
36 | COc1ccc(-c2cc(=O)c3c(O)c(OC)c(O)c(OC)c3o2)cc1OC | -0.4% | -37.5% | 5.1% | 5.15% | 29.7% | 20%
37 | CCCCOC(=O)NC(=O)c1cc2ccc(N(CC)CC)cc2oc1=O | -10.5% | 3.5% | 8.7% | 3.4% | 5.4% | 4.2%
38 | O=C(O)C(Cl)C(Cl)c1ccc(Cl)cc1 (configuration not stated) | -2.6% | 7.15% | 6.15% | -57.3% | 11.9% | 6.6%
39 | Cc1nc(C(Cl)(Cl)Cl)nc(C(Cl)(Cl)Cl)n1 | 19.9% | 47% | 27.2% | 9% | 18.4% | 20.4%
40 | CCCNS(C)(=O)=O | 7.25% | 1.2% | 10.2% | 3.15% | 11.1% | 3.6%
41 | Cc1ccc(S(=O)(=O)OCCN(CCOS(=O)(=O)c2ccc(C)cc2)c2cccc(Cl)c2)cc1 | 14.1% | 2.35% | 4.65% | 19% | -4.45% | 29.9%
42 | CCCCCCCCCCCCCCCCS(=O)(=O)N/N=C(/c1cccc(N)c1)N1CCOCC1 | -29.6% | -40.8% | -13.2% | 4.2% | -7.75% | -21.2%
